Source: PubChem BioAssay (several laboratories)
SKKanGAS inh: blocks kanamycin growth of S. pyogenes SKKanGAS strain; inhibition, % at 7.5 µM; BacTiter-Glo, 6 h; 1.3% of 300,000 active; AID 1662;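 active = mean replicate score, as percent of positive control median, at least 50; inconclusive = mean below 50 but one replicate at or above 50; inactive = mean and every replicate below 50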;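 also: strain carries kanamycin resistance gene driven by streptokinase promoter and grows in 40 µg/ml kanamycin; loss of luminescence reflects streptokinase promoter inhibition or plain growth inhibition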
TIM10 inh: TIM10 yeast growth inhibition; AID 463195; S. cerevisiae TIM10 strain growth, BacTiter-Glo luminescence, 24 h; 1.4% of 330,000 active; inhibition, % at 10 µM;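 active = inhibition of 40% or more at the single tested concentration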;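 also: wild-type TIM10 isogenic control strain grown at permissive 25 °C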
tim10-1 inh: growth inhibitors of tim10-1 mutant yeast; AID 463190; S. cerevisiae tim10-1 ts strain growth, BacTiter-Glo, 24 h; inhibition, % at 20 µM; 2.2% of 330,000 active;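 active = inhibition of at least 40%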;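 also: mutant grown at 25 °C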
NALP3 yeast inh: blocks the NALP3 inflammasome reconstituted in yeast. Yeast reconstituted NLRP3/ASC/caspase-1, beta-gal luminescence, 24 h. inhibition, % at 10 µM. 0.39% of 330,000 active. AID 2825;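 active = inhibition of 50% or more; inactive = inhibition below 50%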
NALP1 inh: NALP1 inhibition. AID 2071. 0.61% of 280,000 active. S. cerevisiae NALP1/ASC/caspase-1 growth, X-gal OD620, 72 h. inhibition, % at 10 µM; in the data active = inhibition mostly above about 24%, no sharp cut-off; inactive = mostly below about 32%
tim23-1 inh: tim23-1 yeast growth inhibition; S. cerevisiae tim23-1 growth, BacTiter-Glo luminescence, 24 h; inhibition, % at 20 µM; 1.3% of 330,000 active;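 active = growth inhibition of the mutant yeast at or above 50%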;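 also: temperature-sensitive mutant grown at 25 °C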
NALP3 yeast conf: confirmation of NALP3 inhibitors in yeast | 81% of 1,300 active | inhibition, % at 10 µM | yeast expressing human NALP3, luminescence | shares compounds with NALP3 yeast inh | AID 435006; in the data active = inhibition above about 48%
Casp1-ASC yeast: active in yeast caspase-1-ASC counter-screen for NALP3 inhibitors | shares compounds with NALP3 yeast inh | yeast expressing Caspase-1-ASC, luminescence counter screen | inhibition, % at 10 µM | 66% of 1,000 active
NALP3 yeast rt: retest-confirmed inhibitor of NALP3 in yeast. yeast expressing human NALP3, luminescence read-out. 53% of 1,000 active. inhibition, % at 10 µM. shares compounds with NALP3 yeast inh. AID 488794
tim10-1 confirm: tim10-1 yeast growth inhibition, confirmed | shares compounds with tim10-1 inh | S. cerevisiae tim10-1 ts strain growth, BacTiter-Glo, 24 h | inhibition, % at 20 µM | 56% of 7,400 active | AID 463213;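 active = inhibition of yeast growth at or above a set limit in either of two repeat tests at 20 µM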;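 also: tim10-1 mutant grown at permissive 25 °C to find synthetic lethal compounds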
tim10 confirm: confirmation of TIM10 yeast growth inhibitors | shares compounds with TIM10 inh | S. cerevisiae tim10 strain growth, BacTiter-Glo luminescence, 24 h | inhibition, % at 10 µM | 63% of 4,600 active;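 active = inhibition of yeast growth at or above a set limit in either of two replicates at 10 µM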; also: this counterscreen used the strain with wild-type TIM10
tim23-1 confirm: tim23-1 yeast growth inhibition, confirmed; shares compounds with tim23-1 inh; S. cerevisiae tim23-1 growth, BacTiter-Glo luminescence, 24 h; inhibition, % at 20 µM; 83% of 4,400 active; AID 463218;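 active = inhibition above about 39% in either of two replicate wells at 20 µM, limit read from the data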;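 also: temperature-sensitive tim23-1 mutant grown at 25 °C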
A number is an active result; i = inactive; ? = inconclusive; nt = no result shown. A selection: hits, their analogues and other compounds. The true share with any hit is near 4.9%. Rule as the data show it, unless noted: active = inhibition above about 50%; inactive = the rest.

SMILES | SKKanGAS inh | TIM10 inh | tim10-1 inh | NALP3 yeast inh | NALP1 inh | tim23-1 inh | NALP3 yeast conf | others
Cc1ccc(N(C)C(=O)Oc2ccc(C(=O)c3ccc(Cl)cc3)cc2)cc1 | i | i | i | i | i | i | nt
Cn1c(O)c(C(c2ccncc2)c2c(O)n(C)c(=S)n(C)c2=O)c(=O)n(C)c1=S | i | i | 42 | i | i | i | nt | tim10-1 confirm=i
C[C@@H]1C[C@@H]([C@H](O)CC2CC(=O)NC(=O)C2)C(=O)[C@@H](C)C1 | nt | 68 | i | 97 | nt | 73 | 98 | Casp1-ASC yeast=99;NALP3 yeast rt=98;tim10 confirm=64;tim23-1 confirm=69
CN1C(=O)C(=Cc2ccccc2OCc2ccccc2Cl)C(=O)N(C)C1=O | i | i | i | i | nt | i | nt
CC(C)COP(=O)(OCC(C)C)C(O)c1cccnc1 (configuration not stated) | i | i | i | i | i | i | nt
CC(C)(C)c1cc([N+](=O)[O-])cc(C(C)(C)C)c1O | i | i | 49 | i | i | i | nt | tim10-1 confirm=44
CN1C(=O)C(=Cc2c(OCc3cnc(Cl)s3)ccc3ccccc23)C(=O)N(C)C1=O | i | 46 | i | 59 | i | 75 | 58 | Casp1-ASC yeast=72;NALP3 yeast rt=62;tim10 confirm=53;tim23-1 confirm=81
Clc1ccc(C[n+]2c(-c3ccccc3)cc(-c3ccccc3)cc2-c2ccccc2)cc1 | i | i | 45 | i | nt | i | nt | tim10-1 confirm=38
O=C1NS(=O)c2cc([N+](=O)[O-])cc([N+](=O)[O-])c21 (configuration not stated) | i | i | i | i | i | i | nt
C[C@]12CCC3[C@@H](CC[C@H]4C[C@@H](O)CC[C@]34C)C1CCC2=O (some centres not stated) | i | i | i | 59 | i | i | 71
C[C@]12CCC3C(CC[C@H]4C[C@@H](O)CC[C@]34C)C1C[C@@H](O)[C@]2(C)O (some centres not stated) | nt | i | i | 50 | nt | i | 57
C[C@]12CC[C@H](O)C[C@H]1CC[C@@H]1[C@@H]2CC[C@]2(C)C(=O)CC[C@@H]12 | nt | i | i | 54 | nt | i | 67 | Casp1-ASC yeast=65;NALP3 yeast rt=56
C[C@]12CC[C@@H](O)C[C@@H]1CC[C@@H]1[C@@H]2CC[C@]2(C)[C@@H](O)CC[C@@H]12 | i | i | i | 53 | i | i | 66 | Casp1-ASC yeast=57;NALP3 yeast rt=i
C[C@]12CCC3C(CC[C@@H]4C[C@H](O)CC[C@]34C)C1CCC2=O (some centres not stated) | nt | i | i | 73 | nt | i | 72 | Casp1-ASC yeast=72;NALP3 yeast rt=52
C[C@]12CC[C@H](O)C[C@@H]1CC[C@@H]1[C@@H]2CC[C@]2(C)[C@@H](C(=O)O)C[C@@H]12 | i | i | i | i | nt | i | nt
C[C@]12CCC3C(C1CCC2=O)[C@H](O)C[C@H]1C[C@@H](O)CC[C@]31C (some centres not stated) | nt | i | i | i | nt | i | nt
Cc1cc(-c2ccccc2)cc(-c2ccccc2)[n+]1CCc1ccccc1 | i | i | i | i | nt | i | nt
C[C@]12CC[C@@H](O)C[C@H]1CC[C@@H]1[C@@H]2CC[C@]2(C)C(=O)CC[C@@H]12 | i | i | i | 66 | nt | i | 72 | Casp1-ASC yeast=70;NALP3 yeast rt=60
CN1C(=O)/C(=C/c2cccn2-c2ccc3ccccc3c2)C(=O)NC1=S | ? | 46 | 56 | 56 | i | 66 | i | tim10-1 confirm=53;tim10 confirm=49;tim23-1 confirm=64
C[C@]12CCC3C(CC[C@H]4C[C@@H](O)CC[C@]34C)C1C[C@@H](Br)[C@@H]2O (some centres not stated) | nt | i | i | i | nt | i | nt
COc1ccc(NS(=O)(=O)c2ccc(OCC(=O)N3CCN(C)CC3)cc2)cc1Cl | i | i | i | i | i | i | nt
Cc1nn(Cc2ccccc2Cl)c(C)c1C(=O)OCC(=O)NC1CCS(=O)(=O)C1 (configuration not stated) | i | i | i | i | i | i | nt
Cc1ccc2c(c1)C(c1ccccc1)NCC(=O)N2 (configuration not stated) | i | i | i | i | i | i | nt
C[C@]12CCC3C(CC[C@H]4C[C@@H](O)CC[C@]34C)C1CC[C@@]2(O)C(F)(F)F (some centres not stated) | nt | i | i | 56 | nt | i | 55
CCC(=NCCCN1CCOCC1)c1c(O)n(-c2ccccc2C)c(=O)[nH]c1=O | i | i | i | i | i | i | nt
SMILES | SKKanGAS inh | TIM10 inh | tim10-1 inh | NALP3 yeast inh | NALP1 inh | tim23-1 inh | NALP3 yeast conf | others
C[C@]12C[C@@H](O)[C@H](O)CC1=CCC1C2CC[C@@]2(C)C1CC[C@@H]2O (some centres not stated) | nt | i | i | 58 | nt | i | 55
Cc1noc(C)c1CC(=O)N1CCCC(N2CCN(c3ccccc3F)CC2)C1 (configuration not stated) | i | i | i | i | i | i | nt
Cn1c(O)c(C(c2ccccn2)c2c(O)n(C)c(=S)n(C)c2=O)c(=O)n(C)c1=S | i | i | i | i | i | i | nt
C[C@]12CCC3C(CC[C@H]4C[C@@H](O)CC[C@]34C)C1C[C@@H](O)C2=O (some centres not stated) | nt | i | i | i | nt | i | nt
C[C@H]1CC[C@@H]2N(C1)C[C@H]1[C@@H]3C[C@H]4[C@@H](CC(=O)[C@H]5C[C@@H](O)CC[C@@]54C)[C@@H]3CC[C@H]1[C@]2(C)O | i | i | i | i | i | i | nt
O=C(Cc1ccccc1)Oc1ccccc1N1C(=O)CCC1=O | i | i | i | i | i | i | nt
COc1ccccc1-n1c(O)c(/C=N/NC(=S)Nc2ccccc2)c(=O)[nH]c1=S | i | i | i | i | i | i | nt
CC(C)=CCC12CN3CCN(CC(C3)C1=O)C2 | i | i | i | i | i | i | nt
C[C@]12CCC3C(CC[C@H]4C[C@@H](O)[C@H](O)C[C@]34C)C1CC[C@@H]2O (some centres not stated) | nt | i | i | 55 | nt | i | 60
CC(C)(C)NC(=S)/N=C(\N)N[N+](=O)[O-] | i | i | i | i | i | i | nt
C[C@]12C[C@@H](O)[C@H](O)CC1=CCC1C2CC[C@]2(C)C(=O)CCC12 (some centres not stated) | nt | i | i | i | nt | i | nt
